Sm TGR inh = S. mansoni TGR enzyme inhibition; purified TGR, DTNB reduction, TNB absorbance 405 nm; Q962Y6; 3% of 360,000 active; Potency, µM (doses to about 114 µM), for inactives: top-dose activity change, negative = inhibition, actives largely listed as inhibitors; AID 485364; also: nearly all actives have a fitted effect of over 60% in size
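Kinetic colorimetric format: TGR-catalysed, NADPH-driven DTNB reduction monitored via TNB absorbance. Enzyme dispensed at 20 nM; compound exposure 15 min at room temperature before reaction start.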
Giardia FBPA inh = Giardia lamblia aldolase inhibition; A8B2U2; 0.71% of 290,000 active; Potency, µM (highest dose often 59.6 µM), for inactives: at the highest dose activity, negative = inhibition, usual class: inhibitors; AID 2451; purified Giardia FBPA; also: nearly all actives have a fitted effect of over 55% in size
Target sequence (A8B2U2 whole entry, looked up): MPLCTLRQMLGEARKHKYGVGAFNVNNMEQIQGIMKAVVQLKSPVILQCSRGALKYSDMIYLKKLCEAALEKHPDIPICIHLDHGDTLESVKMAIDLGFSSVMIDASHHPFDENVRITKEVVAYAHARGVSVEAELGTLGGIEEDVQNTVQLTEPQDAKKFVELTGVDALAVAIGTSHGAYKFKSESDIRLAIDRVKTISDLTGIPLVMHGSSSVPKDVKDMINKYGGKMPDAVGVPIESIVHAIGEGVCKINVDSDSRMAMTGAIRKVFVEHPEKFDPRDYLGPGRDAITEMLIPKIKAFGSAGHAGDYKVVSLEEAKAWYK
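40 nM FBPA preincubated 10 min at RT with compound (up to 57.5 uM final), then substrate plus GAPDH/TPI/NAD/arsenate coupling and diaphorase/resazurin added. Fluorescence read after 20 min at RT, 525/598 nm.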
AmpC inh no detg = blocks E. coli AmpC beta-lactamase in detergent-free assay | Potency, µM (titrated, usually from 57.1 µM), without a hit: at the top dose activity change, negative = inhibition, hits mostly inhibitors | AmpC nitrocefin hydrolysis, absorbance 480 nm, 0.0001% Triton | P00811 | 0.52% of 330,000 active;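 also: plate controls were no compound for no effect and no enzyme for full effect; nearly all actives have a fitted effect of over 20% in size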
Target sequence (P00811 whole entry, looked up): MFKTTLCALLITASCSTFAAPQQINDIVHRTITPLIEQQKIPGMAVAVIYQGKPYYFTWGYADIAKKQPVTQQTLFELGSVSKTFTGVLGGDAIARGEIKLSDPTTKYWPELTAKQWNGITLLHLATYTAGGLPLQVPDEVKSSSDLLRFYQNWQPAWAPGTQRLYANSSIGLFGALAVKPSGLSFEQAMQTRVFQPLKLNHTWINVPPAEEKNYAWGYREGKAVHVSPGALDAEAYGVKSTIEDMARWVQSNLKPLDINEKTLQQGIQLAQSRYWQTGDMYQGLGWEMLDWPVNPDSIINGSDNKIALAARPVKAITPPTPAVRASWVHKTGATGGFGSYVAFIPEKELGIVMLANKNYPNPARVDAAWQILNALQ
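AmpC (5.3 nM in the dispensed reagent) in 20 mM phosphate pH 7.0 with 0.01% (detergent screen) or 0.0001% Triton X-100 was preincubated with compounds for 15 min at room temperature. Nitrocefin was then added from an 800 uM solution, and hydrolysis was followed at 480 nm.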
AmpC inh detg = blocks E. coli AmpC beta-lactamase in detergent assay | AID 485294 | Potency, µM (doses to about 114 µM), without a hit: top-dose activity change, negative = inhibition, usual class: inhibitors | P00811 | 0.041% of 370,000 active | AmpC hydrolysis of nitrocefin, absorbance 480 nm, 0.01% Triton;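 also: 0% = no-compound wells and -100% = no-enzyme wells; nearly all actives have a fitted effect of over 25% in size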
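20 mM phosphate pH 7.0 + 0.01% (detergent screen) or 0.0001% Triton X-100; 5.3 nM AmpC reagent; cpd preinc 15 min RT; nitrocefin (800 uM stock) to start; A480 q20 s × 4 min; Activity was normalised to no-enzyme and no-compound control wells.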
RE007 growth inh = less growth of the S. pombe RE007 Vpr strain; 0.21% of 360,000 active; Potency, µM (doses to about 92.2 µM), inactives show at the highest dose activity change, negative = less growth, usual class: inhibitors; S. pombe RE007 Vpr strain, BacTiter-Glo ATP luminescence, 24 h; active = well fitted falling curve with a large enough effect; inconclusive = small, poorly fitted or top-dose-only effect; inactive = no such curve, though single readings can be large or run the other way; also: nearly all actives have a fitted effect of over 50% in size
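Fission yeast RE007 carrying one integrated HIV-1 vpr copy, seeded at OD 0.01 in PMG+AL medium with 23 nL pinned compound. Grown 24 h at 30 degrees; viability read by BacTiter-Glo luminescence after 5 min.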
* marks the source's active call; other numbers are inactive results; ? = inconclusive; nt = not tested or not shown; [ ] = another dose, or the depositor's remark. Rows were chosen to be rich in hits. Some 3.4% of all compounds tested hit in one or more screens of this group. Unless noted, calls follow the shape of the dose curve; as a rule, active = well fitted curve in the direction sought with a large enough effect; inconclusive = small, poorly fitted or top-dose-only effect, or another doubt; inactive = no such curve, though single readings can be large; an effect the other way counts as inactive or inconclusive. Unless noted, % is scaled to controls: 0 for no effect and ±100 for the full control effect; potency is read from the fitted curve at half-maximal effect.

SMILES | Sm TGR inh | Giardia FBPA inh | AmpC inh no detg | AmpC inh detg | RE007 growth inh
CCOc1cc(C2c3c(oc4ccc(F)cc4c3=O)C(=O)N2Cc2ccc(C)cc2)ccc1O (stereo not given) | -2% | nt | nt | 1% | nt
CCC1(c2ccccc2)C(=O)N(C(=O)OC(C)(C)C)N1C(=O)OC(C)(C)C (stereo not given) | -25% | nt | 0% | -7% | -9%
CCN(CC)CCNC(=O)c1ccc(N2CCCCC2)c(NS(=O)(=O)c2ccc(C)cc2)c1 | -15% | -16% | 155% | -2% | 2%
Brc1ccc(-c2ncc3ccccn23)cc1 | 28µM* | -10% | -28% | 0% | 2%
CC1CC(C)CN(C(=O)CSCC(=O)O)C1 (stereo not given) | 7% | -1% | 19% | 4% | 5%
CCCCNC(=O)N1CCc2[nH]c3ccccc3c2C1 | -26% | -14% | -40% | -9% | -1%
CN(C)CCNc1ncnc2c1sc1nc(N3CCCC3)c3c(c12)CC(C)(C)OC3 | 9% | -12% | 154% | 4% | 1%
CCOc1cccc(N2C(=O)CC(N3CCN(c4nc5ccccc5s4)CC3)C2=O)c1 (stereo not given) | ? | 1% | 34% | -5% | 0%
O=C(CCNc1cccc(C(F)(F)F)c1)c1ccco1 | 3.5µM* | -5% | -4% | -6% | ?
CC12C(=O)N(c3ccccn3)C(=O)C1C1C=CC2C1 (stereo not given) | 8% | -1% | -8% | 0% | 29%
Cc1ccc(Nc2nc(N)nc(CN3CCN(C)CC3)n2)cc1 | -1% | -7% | -25% | -10% | -8%
c1ccc2c(c1)ccc1ccccc12 | nt | nt | -22% | nt | 2%
CN1C2CCC1/C(=C/c1cccn1C)C(=O)/C2=C\c1cccn1C | 35µM* | ? | 17% | 8% | -17%
CC(=O)Oc1oc(-c2ccccc2)nc1C=Nc1ccccc1 | 18µM* | nt | -26% | 2% | 1%
C=CCn1c(SCC(C)=O)nc2scc(-c3ccco3)c2c1=O | 2.8µM* | -21% | 5% | -10% | -20%
O=C(c1ccc([N+](=O)[O-])o1)N(Cc1nnc(-c2ccccc2Cl)o1)C1CC1 | 50µM* | nt | -7% | 3% | 0%
O=C1C(Cl)=C(Nc2ccccc2O)C(=O)N1c1ccccc1 | 22µM* | -25% | -48% | ? | ?
COc1cc(C2=NOC(C(=O)Nc3cccnc3)C2)cc(OC)c1OC (stereo not given) | 4% | 5% | -6% | 2% | -1%
O=C1CCCc2nc(N3CCCCC3)sc21 | 8% | -4% | -14% | 2% | -3%
Cc1ccc(Cn2ncc3c(N4CCN(CC#N)CC4)ncnc32)cc1 | 1% | 1% | 33% | -3% | 10%
CC1(C)Cc2c(c(-c3ccco3)nc3sc4c(NCC5CCCO5)ncnc4c23)CO1 (stereo not given) | 79µM* | -5% | 1% | 0% | nt
O=C(COC(=O)CCOc1ccccc1)NCCC1=CCCCC1 | -10% | 4% | 54% | 5% | 7%
COc1cc(N=Nc2cccc(S(N)(=O)=O)c2)c2ccccc2c1N | 56µM* | ? | -32% | -15% | -5%
COC(=O)C1C(c2ccc(OC)c(OC)c2)NC(c2ccc(OC)c(OC)c2)C(C(=O)OC)S1(=O)=O (stereo not given) | 20µM* | 1% | 61% | 7% | -3%
Nc1c(N(CCC2=CCCCC2)C(=O)CCCOc2ccccc2)c(=O)[nH]c(=O)n1Cc1ccccc1 | 1% | nt | 14µM* | ? | 3%
SMILES | Sm TGR inh | Giardia FBPA inh | AmpC inh no detg | AmpC inh detg | RE007 growth inh
CN(C)/C=N/c1nc(Sc2ccc(C(F)(F)F)cc2[N+](=O)[O-])n[nH]1 | 17% | -6% | -5% | -2% | 1%
Cc1ccc(S(=O)(=O)c2nc(C)oc2N2CCOCC2)cc1 | -5% | 1% | 7% | -5% | 0%
COC(=O)c1c(NC(=O)c2cc(OC)c(OC)c(OC)c2Br)sc2c1CCC(C)C2 (stereo not given) | 6% | nt | nt | -2% | nt
COc1ccc(CSC2=NCCN2)cc1Br | -11% | ? | -6% | -2% | -21%
Oc1ccc(/C=N/NC(=S)Nc2cccnc2)c(O)c1O | 10µM* | 7.1µM* | -48% | -15% | -18%
Cc1ccc(-c2cc(C(=O)Nc3ccccc3C(N)=O)c3ccccc3n2)o1 | nt | nt | nt | nt | 11%
O=C(OCCN1CCOCC1)c1ccc(OCCN2CCOCC2)cc1 | 3% | -29% | -6% | -13% | 21%
C=CCOC(=O)C1=C(C)OC(N)=C(C#N)C1c1ccoc1 (stereo not given) | 20µM* | -24% | -26% | ? | 4%
O=S(=O)(Nc1cc(Sc2cccc3cccnc23)c(O)c2ccccc12)c1ccc(F)cc1 | 3.5µM* | 1.1µM* | -46% | -6% | ?
CSCCC(c1nc2ccccc2[nH]1)n1c(-c2cc(C(F)(F)F)cc(C(F)(F)F)c2)nc2ccccc21 (stereo not given) | nt | nt | nt | nt | 4%
CCOc1cc(C2C(C(=O)OC)=C(C)N=C3SC(C)C(=O)N32)ccc1OC(C)=O (stereo not given) | 0% | -13% | 34% | -15% | 0%
Cc1onc(-c2ccccc2)c1C(=O)n1nnc2ccccc21 | 18µM* | -1% | -7% | 7% | 14%
COc1ccc(S(=O)(=O)Nc2ccc(O)c(Sc3ncn[nH]3)c2)cc1 | -10% | -21% | -27% | ? | 5%
COc1cc2c(C#N)c(N3CCCC3)nc(N)c2c(N)n1 | 7% | 1.3µM* | 3% | 5% | -5%
Cc1ccc(S(=O)(=O)N(CC(=O)Nc2ccccc2C(=O)O)c2ccccc2C)cc1 | nt | -4% | -26% | -1% | -7%
C=C(C)CN(CC)C(=O)CN1C(=O)NC2(CCc3ccccc32)C1=O (stereo not given) | 8% | nt | 13% | 5% | 2%
C/C=C(\C)C(=O)N1CC2(CC(c3cccc(NC(=O)COc4ccc(Cl)cc4)c3)=NO2)C[C@@H]1C(N)=O (stereo not given in full) | -15% | -5% | 148% | -1% | -8%
CCCS(=O)(=O)c1ncc(Cl)c(C(=O)Nc2ccc(S(=O)(=O)Nc3ncccn3)cc2)n1 | 13µM* | -25% | -14% | 1% | 4%
Cc1ccc(Cn2c(/C=C/c3ccco3)nc3ccccc32)cc1 | 11µM* | -11% | -32% | -14% | 14%

Compound activity deposited in PubChem BioAssay by National Center for Advancing Translational Sciences (NCATS).
